According to PubChem BioAssay (EPA / NIEHS):
Active and inactive are the calls of the source. Rule for the calls: active = hit-call score of the fitted dose curve at least 0.9, where 1 is the maximum; inactive = score below 0.9.

Test: CCTE_Shafer_MEA_acute_per_network_burst_electrodes_number_mean: CCTE's Neural Acute Assay for Mean Number of Electrodes in a Network Burst, Shafer Lab (AID 2284021);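 note: curves fitted for decreases only so hits reduce electrodes per burst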
Description: CCTE_Shafer_MEA_acute assay is conducted using Axion Biosystems 48 well microelectrode array (MEA) plates and Maestro recording system. Each well of the MEA plate contains a grid of 16 microelectrodes embedded in the culture surface. Electrically active cells, such as neurons, can be cultured over the electrodes, and electrical activity in these cells can be recorded extracellularly. The spontaneous firing of neurons is captured from each electrode on a microsecond timescale providing both temporally and spatially precise data. […] The CCTE_Shafer_MEA_acute assay uses primary cultures of rat cortical neurons. As these cultures mature over time, neural networks develop functional activity and form cohesive networks in which electrical activity can be highly coordinated. Baseline 40-minute recordings are made on days post-plating 13 or 15, followed by a secondary 40-minute recording after chemical exposure.CCTE_Shafer_MEA_acute_per_network_burst_electrodes_number_mean is a component of the CCTE_Shafer_MEA_acute assay. It measures the average number of electrodes with activity during a network burst (a temporally-clustered group of action potential firing across multiple electrodes) in a recording in a microelectrode array (MEA) using Axion Biosystems Maestro 768 channel amplifier with the AxIS adaptive spike detector. The recordings before and after chemical treatment are used to calculate a percent change in the mean number of electrodes participating in network bursts in each well.Data from the assay component CCTE_Shafer_MEA_acute_per_network_burst_electrodes_number_mean was analyzed into 1 assay endpoint. This assay endpoint, CCTE_Shafer_MEA_acute_per_network_burst_electrodes_number_mean, was analyzed in the negative analysis fitting direction relative to DMSO as the negative control and baseline of activity. Using a type of functional reporter, gain or loss-of-signal activity can be used to understand electrical activity.
Spontaneous activity in the cortical cultures was recorded using an Axion Biosystems Maestro 768 channel amplifier and Axion Integrated Studios (AxIS) v1.8 (or later) software. The amplifier recorded from all channels simultaneously (gain = 1200 x; sampling rate = 12.5 kHz/channel): raw signals were filtered with a Butterworth band-pass filter (300-5000 Hz), which filters out slower local field potentials leaving only fast potentials, i.e., "spikes", arising from extracellular currents associated with action potentials (Pine 2006; Wheeler and Nam 2011). On-line spike detection of filtered signals was conducted with the AxIS adaptive spike detector, using a threshold of 8x the root mean squared (rms) noise on each channel. Any electrodes with rms noise levels greater than 5 uV were grounded (e.g., no data were recorded). Once grounded, an electrode was grounded for the duration of the experiment. All recordings were conducted at 37 C. Wells were deemed usable if on the day of the exposure >/= 10 electrodes were active (defined as >/= 5 spikes/min). On DIV 13 or 15, a minimum of three wells from one cortical culture preparation were treated with each compound (0.03-40 uM). Prior to recording baseline activity, each mwMEA plate was placed in the Maestro at 37 C and allowed to sit for 20 min while firing rates stabilized. Baseline activity (40 min) was recorded before the addition of each compound. An additional 40 min of spontaneous activity was recorded in the presence of each compound. Changes in network parameters relative to baseline were assessed following compound treatment.

Row | Structure (SMILES) | outcome | AC50
1 | Cc1ccccc1OP(=O)(Oc1ccccc1C)Oc1ccccc1C | inactive | –
2 | O=C(Cc1ccccc1)OCCc1ccccc1 | inactive | –
3 | CCCCOC(=O)COC(=O)c1ccccc1C(=O)OCCCC | inactive | –
4 | CCCCCCCCCCCCc1cccc(S(=O)(=O)O)c1 | inactive | –
5 | CC(C)(C)c1ccccc1O | inactive | –
6 | CC(C)[C@@H](Nc1ccc(C(F)(F)F)cc1Cl)C(=O)OC(C#N)c1cccc(Oc2ccccc2)c1 (stereo not given in full) | – | 310 nM (active)
7 | Oc1cc(Cl)c(Cl)cc1Cl | inactive | –
8 | CS(=O)(=O)c1ccc(C(=O)C2C(=O)CCCC2=O)c(Cl)c1COCC(F)(F)F | inactive | –
9 | Oc1ccc(Cc2ccc(O)cc2)cc1 | inactive | –
10 | OCCCCO | inactive | –
11 | Clc1cccc(Cl)c1Cl | inactive | –
12 | CN(C)C(=S)S | inactive | –
13 | Cc1cc(C(F)(C(F)(F)F)C(F)(F)F)ccc1NC(=O)c1cccc(I)c1C(=O)NC(C)(C)CS(C)(=O)=O | inactive | –
14 | N#Cc1cccnc1 | inactive | –
15 | CC1(C)[C@H](C(=O)O[C@H](C#N)c2cccc(Oc3ccccc3)c2)[C@@H]1/C=C(\Cl)C(F)(F)F | – | 818 nM (active)
